# Shown are actives, neighbours in structure and some others; about 8% of the full set was active somewhere.
# SW480 rereplic: induces DNA re-replication in SW480 colon adenocarcinoma cells; SW480 DNA re-replication, Hoechst DNA content imaging, 48 h; Potency, µM (doses to about 46.1 µM), inactives show at the top dose re-replication activation, hits mostly activators; hit rate 1.8% among 340,000; AID 624297; also: % of control where 0% means no effect; nearly all actives have a fitted effect of over 55% in size
#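 Treated cells incubate 48 hr (37 C, 5% CO2), are stained 40 min with Hoechst, and nuclear fluorescence is enumerated; a rise in nuclei with high DNA signal marks re-replication.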
# MCF10A rerep: induces DNA re-replication in MCF 10a normal breast cells; MCF 10A DNA re-replication, Hoechst nuclear intensity, 48 h; Potency, µM (series often up to 46.1 µM), inactives show top-dose activity, positive = re-replication, actives largely listed as activators; hit rate 2.9% among 350,000; also: % of control where 0% means no effect; nearly all actives have a fitted effect of over 50% in size
# HT1080-NT tox: kills 2HG-producing HT-1080-NT fibrosarcoma cells. HT-1080-NT fibrosarcoma viability, CellTiter-Glo ATP luminescence, 48 h. Potency, µM (series often up to 46.1 µM), inactives show at the highest dose activity, negative = less viability, actives largely listed as cytotoxic. hit rate 1.6% among 360,000. AID 686970;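 also: NT is the 2HG producing partner of a matched IDH1 knockdown line; 0% = DMSO-treated cells and -100% = media-only wells without cells; nearly all actives have a fitted effect of over 55% in size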
#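 Read-out is CellTiter-Glo luminescence after 10 minutes at room temperature, following 48 hours' compound treatment of HT-1080-NT cells (750 cells/well, RPMI, 5% FBS, 37 degrees C).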
# HT1080 IDH1KD tx: HT-1080 IDH1 knockdown cell toxicity (counter line). HT-1080 IDH1 knockdown viability, ATP luminescence, 48 h. Potency, µM (titrated, usually from 46.1 µM), for inactives: top-dose activity, negative = toxicity, most hits filed as cytotoxic. hit rate 2% among 360,000. AID 686971;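 also: 0% = DMSO wells and -100% = cell-free medium wells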
#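 CellTiter-Glo luminescence after 48 h compound exposure at 37 degrees C of IDH1-knockdown HT-1080 cells in 5% FBS RPMI. %Activity scaled between DMSO wells and cell-free media wells, with curves fitted and assigned curve classes.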
# KB-3-1 tox: kills parental KB-3-1 adenocarcinoma cells. hit rate 1.4% among 400,000. Potency, µM (series often up to 46.1 µM), actives largely listed as cytotoxic. KB-3-1 viability, CellTiter-Glo ATP luminescence, 72 h; also: % is scaled to controls: 0 for no effect and ±100 for the full control effect; nearly all actives have a fitted effect of over 60% in size
#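 72 h, 37 °C compound treatment of KB-3-1 parental cells; CellTiter-Glo added, 10 min, luminescence read. Data corrected against DMSO-only plates and normalized before curve fitting.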
# KB-V1 cytotox: kills drug-selected multidrug resistant KB-V1 cells; KB-V1 MDR cells viability, CellTiter-Glo, 72 h; Potency, µM (series often up to 46.1 µM), most hits filed as cytotoxic; hit rate 3.4% among 400,000; AID 1347076; also: % is scaled to controls: 0 for no effect and ±100 for the full control effect; nearly all actives have a fitted effect of over 60% in size
#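 KB-V1, DMEM (no phenol red) + 10% FBS; cpd pin-transferred, titration series; 72 h, 37 degrees C; CellTiter-Glo, luminescence. Data normalized, curve-fit.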
# The depositor's hits bear a star; i = inactive; ? = inconclusive; nt = no result shown; ! = a repeat was not active; [ ] = another dose, or the depositor's remark. Calls follow the shape of the dose curve; as a rule, active = well fitted curve in the direction sought with a large enough effect; inconclusive = small, poorly fitted or top-dose-only effect, or another doubt; inactive = no such curve, though single readings can be large; an effect the other way counts as inactive or inconclusive. Potency is read from the fitted curve at half-maximal effect.
SMILES,SW480 rereplic,MCF10A rerep,HT1080-NT tox,HT1080 IDH1KD tx,KB-3-1 tox,KB-V1 cytotox
Cc1ccccc1N1CCN(S(=O)(=O)c2ccccc2)CC1,0%,1%,1%,-5%,?,21µM*!
CCOC(=O)C1(C)NC(c2ccc(N(C)C)cc2)C2C(=O)N(c3ccc(OC)cc3)C(=O)C21 (centres undefined),-2%,-1%,?,16%,i,i
COc1ccc(N2CC(NC(=O)c3cc4ccccc4o3)CC2=O)cc1OC (centres undefined),nt,nt,nt,nt,i,i
O=Cc1cn(-c2ccccc2)nc1-c1cc2cc(O)ccc2oc1=O,27%,-9%,9%,1%,i,i
COc1cc(SC)ccc1C(=O)N1CCN(c2ccccc2OC)CC1,?,18µM*,9.2µM*,8.2µM*,6.5µM*,16µM*
Cc1ccc(Cl)cc1N1CCN(C(=O)CCS(=O)(=O)c2ccc3c(c2)oc(=O)n3C)CC1,nt,nt,nt,nt,i,7.3µM*
Fc1ccc(C(Nc2ccccc2Cl)c2nnc(-c3ccccc3Cl)o2)cc1 (centres undefined),nt,nt,nt,nt,i,i
O=C(/C=C/c1cccc(C(F)(F)F)c1)Nc1cccc(C(F)(F)F)c1,-1%,12%,11µM*,7.9µM*,?,?
Fc1ccc(C2CC(c3cccs3)=NN2C(=S)Nc2ccccc2)cc1 (centres undefined),-114%,5%,7%,-4%,i,21µM*
COc1ccc(S(=O)(=O)NCCc2sc(C)nc2C)cc1F,nt,nt,nt,nt,?,16µM*
CNC1C(O)C(OC2C(NC(=O)C(O)CN)CC(N)C(OC3OC(CN)C(O)C(O)C3O)C2O)OCC1(C)O (centres undefined),3%,-3%,nt,nt,nt,nt
CN1/C(=C\C(=O)C[n+]2cccc(Br)c2)C(C)(C)c2ccccc21,2%,7%,-28%,-43%,?,i
Cc1cccc(NC(=O)CSc2nc(C)c(CC(=O)c3ccc(Br)cc3)c(C)c2C#N)c1C,4%,1µM*,-13%,?,?,?
CC(=O)c1c(C)[nH]c(C(=O)CSc2ncnc3sc(-c4ccccc4)cc23)c1C,nt,11%,0%,?,i,7.3µM*
CCC1Oc2ccc(C)cc2N(CC(=O)N(Cc2ccc(C)o2)C2CC(C)(C)NC(C)(C)C2)C1=O (centres undefined),?,1%,16µM*,?,?,?
CCCCNC(=O)c1cc2c(=O)n3cccc(C)c3nc2n(CCN2CCOCC2)c1=N,?,?,6%,16%,i,10µM*
CCOC(=O)N/N=C/c1cc(C)n(-c2cccc3ccccc23)c1C,-75%,?,-2%,-26%,i,?
COc1ccc(NC(=O)c2cnc3cc(C)ccn3c2=O)c(OC)c1,nt,nt,nt,nt,i,?
Cc1cccc(C)c1NC(=O)CCCSc1nc2ccccc2s1,0%,?,0%,1%,i,i
COc1cccc(NC(=O)Cc2ccccc2)c1,2%,?,0%,1%,i,i
Cc1ccc(N(CC(=O)NCCc2ccc(F)cc2)S(=O)(=O)c2ccc(Cl)c([N+](=O)[O-])c2)c(C)c1,?,?,?,21µM*,?,i
COc1cc(OC)c(C(=O)OCC(=O)N2CCN(S(=O)(=O)c3ccc(C)cc3C)CC2)cc1OC,3%,0%,13%,0%,i,16µM*
COCCn1c(C)cc(C(=O)CN2C(=O)NC3(CCCCCCC3)C2=O)c1C,?,12µM*,-1%,-7%,i,i
CCCc1ccc(C2Sc3ccccc3NC3=C2C(=O)c2ccccc23)cc1 (centres undefined),nt,nt,nt,nt,?,i
Cc1noc(Cn2c(=O)c3ccccc3n(CC(=O)Nc3ccc(F)cc3F)c2=O)n1,nt,nt,nt,nt,i,i
SMILES,SW480 rereplic,MCF10A rerep,HT1080-NT tox,HT1080 IDH1KD tx,KB-3-1 tox,KB-V1 cytotox
Cc1ccc(CN2C(=O)c3ccccc3Sc3ccc(C(=O)NCCN4CCOCC4)cc32)cc1,?,?,12µM*,9.2µM*,?,?
O=c1cc(Nc2ccc3c(c2)OCO3)[nH]c(=O)n1-c1ccc(Br)cc1,-3%,-1%,?,35µM*,i,?
Cc1ccc(C)c(OC(=O)CSc2nnc(-c3ccc4c(c3)OCO4)o2)c1,nt,nt,nt,nt,i,i
CC(=O)Nc1ccc(N2CCOCC2)c(S(=O)(=O)Nc2ccccc2Cl)c1,nt,nt,0%,1%,i,i
Cc1ccccc1Cn1c(-c2cccs2)nc2ccccc21,nt,nt,nt,nt,i,i
COc1ccc(NC(=O)C2(C)Cc3c(-c4cccc(NC(C)=O)c4)ccnc3O2)cn1 (centres undefined),nt,nt,?,?,2.1µM*,i
CCOc1ccc(NC(=O)C(Cc2ccccc2)N2C(=O)c3cccc4cccc(c34)C2=O)cc1 (centres undefined),9.2µM*,8.2µM*,-18%,-20%,?,?
CC(=O)Nc1cc2c(cc1[N+](=O)[O-])-c1ccccc1C2O (centres undefined),?,18µM*,1%,-6%,i,i
NC(=O)c1sc2nc(-c3ccccc3)ccc2c1N,?,5%,27%,24%,?,5.8µM*
O=C(/C=C/c1ccco1)N1CCN(S(=O)(=O)/C=C/c2ccccc2)CC1,-1%,11%,0%,2%,i,?
COc1ccc(/C=N/Nc2cc(C)nc3ccc(OC)cc23)c(OC)c1,23µM*,?,23µM*,5.2µM*,?,?
Cc1cc(C)cc(-n2c(SCC(=O)N3CCc4ccccc43)nc3c([nH]c4ccccc43)c2=O)c1,nt,nt,nt,nt,i,i

# Compound activity (PubChem BioAssay)
